From PubChem
Methyltransferases: Primary Screen for Target Class Profiling of Small Molecule Inhibitors of Methyltransferases | purified enzyme, MTase-Glo SAH luminescence; hits give low values | calls only at 40 µM | 25,000 compounds, 3.9% hits; call rule not given here
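Each enzyme was reacted with SAM and its substrate, with compounds tested once at 40 uM; SAH formed was read by MTase-Glo luminescence.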
Active calls of the source: *; i = inactive; + = active, no number; ! = a repeat was not active. This is one part of a sample in which hits are shown more often than they occur. % is set by controls: 0 for no effect and ±100 for the full control effect.

SMILES	Methyltransferases
CC1(C)CC[C@]2(C(=O)O[C@@H]3O[C@H](CO)[C@@H](O)[C@H](O)[C@H]3O)CC[C@]3(C)C(=CCC4[C@@]5(C)C[C@@H](O)[C@H](O)[C@@](C)(CO)C5[C@H](O)C[C@]43C)C2[C@@H]1O (stereo partly specified)	+
Cc1ccc(Nc2ccn3c(=O)n(CC(=O)Nc4cc(F)cc(F)c4)nc3n2)cc1	i
CC1(C(=O)NCc2ccccc2)Cn2c(ccc2-c2ccco2)C(=O)N1CCc1ccco1 (stereo unspecified)	i
CCc1ccc(NC(=O)CSc2nnc3[nH]c(=O)c(C(C)(C)C)nn23)cc1	i
CCN1CCN(Cc2ccc(-c3cc4c(NC(C)c5ccccc5)ncnc4[nH]3)cc2)CC1 (stereo unspecified)	+
Cc1ccc(C(=O)CSc2nnc3n(C)c(=O)c4ccc(C(=O)NC5CCCCC5)cc4n23)c(C)c1	i
CCCn1c(=O)c2ccc(C(=O)NC3CCCCC3)cc2n2c(=O)n(CC(=O)Nc3cccc(C)c3)nc12	i
C#Cc1cccc(Nc2ncnc3cc(OC)c(OCCCCCCC(=O)NO)cc23)c1	+
COCCNC(=O)CCc1nnc2n(Cc3ccccc3Cl)c(=O)c3ccccc3n12	i
O=C(NCCCc1ccccc1)c1cccc(-c2cc(O)c3ncccc3c2)c1	+
Clc1ccc(CNc2nc3c(-c4ccccc4)nnn3c3ccccc23)cc1	i
Cc1ccccc1Cn1nc2n(C(C)C)c(=O)c3ccc(C(=O)NCC(C)C)cc3n2c1=O	i
CC1(C)CC[C@]2(C(=O)O)CC[C@]3(C)C(=CCC4[C@@]5(C)C[C@@H](O)[C@H](O)C(CO)(CO)C5CC[C@]43C)C2[C@@H]1O (stereo partly specified)	+
COc1ccc(NC(=O)CSc2nnc3n(CC(C)C)c(=O)c4ccc(Cl)cc4n23)cc1	i
CCN(CC)CCNC(=O)CCc1nnc2n(Cc3ccc(Cl)cc3)c(=O)c3ccccc3n12	+
Cc1ccc(Cn2nc3n(Cc4ccccc4)c(=O)c4ccc(C(=O)NC(C)C)cc4n3c2=O)cc1	i
CCCn1c(=O)c2ccc(Cl)cc2n2c(SCC(=O)Nc3ccc(C)cc3Cl)nnc12	i
Cc1coc2c1C(=O)C(=O)c1c-2ccc2c1CCCC2(C)C	+
Cc1c(Cl)cccc1N1C(=O)c2cc3occc3n2CC1(C)C(=O)NC1CCCCCC1 (stereo unspecified)	i
COc1cc(/C=N\NC(=O)c2ccc3c(c2)OCO3)ccc1OCc1ccccc1	+
CCOC(=O)c1cc2n(n1)CC(C)(C(=O)NC1CCCCC1)N(c1cccc(OC)c1)C2=O (stereo unspecified)	i
CCOC(=O)CNC(=O)N1CCn2cccc2C1C(C)C (stereo unspecified)	i
Cc1ccc(C(=O)Cn2nc3n(C(C)C)c(=O)c4ccc(C(=O)NC5CCCC5)cc4n3c2=O)c(C)c1	i
CC(C)C1c2cccn2CCN1C(=O)Nc1ccccc1F (stereo unspecified)	i
CCN(CC)C(=O)c1ccc(Nc2nc(OCC3CCCCC3)c3[nH]cnc3n2)cc1	+
SMILES	Methyltransferases
COc1ccc(OC)c(NC(=O)c2sc(=S)n3c2[nH]c(=O)c2ccc(Cl)cc23)c1	+
COc1ccc(-c2cc3n(n2)CC(C)(C(=O)NCc2ccccc2OC)N(c2cc(C)ccc2C)C3=O)cc1 (stereo unspecified)	i
CC(C)CCNC(=O)C1(C)Cn2c(ccc2-c2ccco2)C(=O)N1CC(C)c1ccccc1 (stereo unspecified)	i
CC(=O)Nc1c2n(c3ccccc13)CC(C)(C(=O)NCCC(C)C)N(Cc1ccc(F)cc1)C2=O (stereo unspecified)	i
CC1(C)COC(=O)[C@@H]1O[C@@H]1O[C@H](CO)[C@@H](O)[C@H](O)[C@H]1O	i
CC1(C(=O)NC2CCCC2)Cn2c(ccc2-c2ccco2)C(=O)N1Cc1cccnc1 (stereo unspecified)	i
CN(CCN1C(=O)c2cc3occc3n2CC1(C)C(=O)NC1CCCCCCC1)C1CCCCC1 (stereo unspecified)	i
CCn1nc(CNC(=O)Cc2cccc(F)c2)c2ccccc21	i
CC(=O)Nc1c2n(c3ccccc13)CC(C)(C(=O)NC1CCCC1)N(Cc1cccs1)C2=O (stereo unspecified)	i
COc1ncccc1-c1nc(-c2c(C)noc2C)cc2cc(CN(C)C)oc12	i
COc1ccc(-c2nnc3n2CCN([S+](=O)([O-])c2c(C)noc2C)C3)cc1	i
OC[C@H]1O[C@@H](Oc2ccc(O)c3cccc(O)c23)[C@H](O)[C@@H](O)[C@@H]1O	+
COc1cc(Br)c(Nc2nc(-c3c(C)nc4ncccn34)cs2)c(Br)c1	i
C=CC(=O)Nc1cccc(Nc2nc(Nc3ccc(NC4CN(CCF)C4)cc3OC)ncc2C(F)(F)F)c1	i
COc1ccccc1CNC(=O)C1c2c(n(C)c3ccccc23)SCC(=O)N1c1ccc2c(c1)OCCO2 (stereo unspecified)	i
Cc1ccccc1Cn1nc2n(CCC(C)C)c(=O)c3ccc(C(=O)NC(C)C)cc3n2c1=O	i
COc1cccc(C(=O)NCC2CCCN(Cc3ccccn3)C2)c1OC (stereo unspecified)	i
CCOC(=O)C1CCN(S(=O)(=O)c2cc3[nH]c(=O)[nH]c3cc2C)CC1	i
CCOc1ccc(CCN2C(=O)c3c(C(=O)OC)ncn3CC2(C)C(=O)NC2CCCCC2)cc1 (stereo unspecified)	i
CN1C(=O)c2cc(C(=O)N3CCCCC3)nn2CC1(C)C(=O)NC1CCCCCC1 (stereo unspecified)	i
O=C(CCc1nnc2n(Cc3ccccc3Cl)c(=O)c3ccccc3n12)NCCc1ccccc1	i
Cc1ccc(S(=O)(=O)c2nnn3c2nc(NCCC(C)C)c2ccccc23)cc1C	i
CCS(=O)(=O)N1CCN(c2ccc(Nc3ncc(C(N)=O)c(NC4CC4)n3)cc2)CC1	+
CCOc1ccc(C(=O)Cn2nc3n(CC(C)C)c(=O)c4ccc(C(=O)NC(C)CC)cc4n3c2=O)cc1 (stereo unspecified)	i
COc1ccc(OC)c(CCNC(=O)CCc2nnc3n(CCCOC(C)C)c(=O)c4ccccc4n23)c1	i
SMILES	Methyltransferases
Cc1ccc(C)c(N2CCN(C(=O)c3ccc4c(=O)nc5c(-c6ccccc6)n[nH]n5c4c3)CC2)c1	i
CCCn1c(=O)c2cc(Cl)ccc2n2c(=O)n(CC(=O)NCc3ccccc3Cl)nc12	i
COc1ccc2cc3n(c2c1)CC(C)(C(=O)NCC1CCCO1)N(CCc1ccc(Cl)cc1)C3=O (stereo unspecified)	i
C=C1C(=O)O[C@@H]2[C@H]3O[C@]3(C)CCC=C(C)CC[C@@H]12	i
Cc1ccc(S(=O)(=O)c2nnn3c2nc(NC2CCCC2)c2ccccc23)cc1C	i
CC1(C(=O)NC2CCCC2)Cn2c(ccc2-c2ccco2)C(=O)N1c1ccc(Cl)cc1 (stereo unspecified)	i
CCC(C)C(=O)OC1CC(O)C23C4OCC5(C(O)CC2C1(C)C(O)O4)C3C(=O)C(O)C1(C)C(O)(c2ccoc2)CC2OC251 (stereo unspecified)	+
CCCN1C(=O)c2c(C(=O)NCc3cc(OC)ccc3OC)ncn2CC1(C)C(=O)NCc1ccc(C)cc1 (stereo unspecified)	i
NS(=O)(=O)OC[C@@H]1C[C@@H](n2ccc3c(N[C@H]4CCc5ccccc54)ncnc32)C[C@@H]1O	+
CC(CN1C(=O)c2cc3occc3n2CC1(C)C(=O)NC1CCCCC1)c1ccccc1 (stereo unspecified)	i
CCC(C)NC(=O)c1ccc2c(=O)n(C(C)C)c3n[nH]c(=O)n3c2c1 (stereo unspecified)	i
